Test results reported in PubChem BioAssay (EPA / NIEHS).
Activity calls are given as the source filed them. Rule for the calls: active = hit-call score of the fitted dose curve at least 0.9, where 1 is the maximum; inactive = score below 0.9.

Read-out: Interferon-gamma inducible Protein 10 (IP10), CXCL10 (gene 3627)
Assay: BSK_KF3CT_IP10: BioMAP Diversity Plus: KF3CT Assay for Interferon-gamma inducible Protein 10 (IP10) Biomarker Activity (AID 2283068)
Settings: primary human keratinocytes with fibroblasts; actives raise or lower the signal
Procedure, shortened: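 Human keratinocyte plus foreskin fibroblast primary co-culture exposed to test chemical for 24 h; IP-10 measured by ELISA. Concentration-response fitted bidirectionally against DMSO control as baseline.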

| Compound | outcome | AC50 |
| --- | --- | --- |
| CC(C)=CCCC(C)=CC=O | inactive |  |
| O=C(OC[C@H]1O[C@@H](OC(=O)c2cc(O)c(O)c(OC(=O)c3cc(O)c(O)c(O)c3)c2)[C@H](OC(=O)c2cc(O)c(O)c(OC(=O)c3cc(O)c(O)c(O)c3)c2)[C@@H](OC(=O)c2cc(O)c(O)c(OC(=O)c3cc(O)c(O)c(O)c3)c2)[C@@H]1OC(=O)c1cc(O)c(O)c(OC(=O)c2cc(O)c(O)c(O)c2)c1)c1cc(O)c(O)c(OC(=O)c2cc(O)c(O)c(O)c2)c1 |  | 4.98 µM (active) |
| CC(C)=CCCC(C)CCO (centres undefined) | inactive |  |
| CCCCCCCCO | inactive |  |
| CC(O)CN(CCN(CC(C)O)CC(C)O)CC(C)O (centres undefined) | inactive |  |
| CCc1cc(SCc2sc(-c3ccc(C(F)(F)F)cc3)nc2CN2CCN(c3ccc(OC)cc3)CC2)ccc1OCC(=O)O |  | 3.58 µM (active) |

Read-out: not listed separately
Assay: BSK_KF3CT_SRB: Viability Assessment in the BioMAP Diversity Plus: KF3CT Assay (AID 2283069);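 note: read 24 h after compound addition; fitted for both signal gain and loss against DMSO baseline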
Settings: primary human keratinocytes with fibroblasts
Procedure, shortened: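 Overt cytotoxicity is assessed as total protein by sulforhodamine B staining in parallel human skin co-cultures at 24 h after dosing. DMSO serves as negative control and baseline.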

| Compound | outcome | AC50 |
| --- | --- | --- |
| Cc1c(-c2cccnc2)c2ccccc2n1CCCCC(=O)O | inactive |  |
| CC[C@H]1CC[C@H](NCc2cc3c(cc2OC)[C@H]2C[C@H]2C(=O)N3C)[C@H](c2ccccc2)N1 | inactive |  |
| CCOCCOCCOCCO | inactive |  |
| Cn1c(=O)cc(Oc2ccc(F)cc2F)c2cnc(NCC(C)(C)O)nc21 | inactive |  |
| CC[C@H](C)C(=O)O[C@H]1C[C@@H](C)C=C2C=C[C@H](C)[C@H](CC[C@@H]3C[C@@H](O)CC(=O)O3)[C@H]21 |  | 31.7 µM (active) |
| CCN(C(=O)c1cc(C)cc(OC[C@H](C)Nc2ccncc2)c1)C(C)C | inactive |  |
| Cc1ccc(S(=O)(=O)O)cc1C | inactive |  |
| C[C@](N)(Cc1ccc(O)c(O)c1)C(=O)O | inactive |  |
| CC(C)CCCCCCOC(=O)c1ccc(C(=O)OCCCCCCC(C)C)c(C(=O)OCCCCCCC(C)C)c1 | inactive |  |
| O=C(O)CCN(C1(C(=O)NO)CCCC1)S(=O)(=O)c1ccc(Oc2ccc(F)cc2)cc1 | inactive |  |
| CC(C)CCCCCCCOC(=O)CCCCC(=O)OCCCCCCCC(C)C | inactive |  |
| CNCc1ccc(NC(=O)c2c[nH]c3c2C(=O)CCC3)cc1 | inactive |  |
| Cc1ccc(N)cc1O | inactive |  |
| Cc1[nH]cnc1C[C@H]1CCc2c(C)c3ccccc3n2C1=O | inactive |  |
| CCCCC(CC)COC(=O)c1ccc(C(=O)OCC(CC)CCCC)cc1 (centres undefined) | inactive |  |
| CC(C)CC(C)(O)C#CC(C)(O)CC(C)C (centres undefined) | inactive |  |
| O=C(O)CC(O)C(=O)O (centres undefined) | inactive |  |
| COc1cccc(-c2ccc(/C=C\CN3CCCCCC3)cc2Cl)c1 |  | 30.6 µM (active) |
| CN(C)c1ccc(N=NS(=O)(=O)O)cc1 | inactive |  |
| COC(=O)CC(=O)OC | inactive |  |
| CCOC(=O)CC(CC(=O)OCC)(OC(C)=O)C(=O)OCC | inactive |  |
| CC(C)=CCCC(C)=CC=O | inactive |  |
| O=C(OC[C@H]1O[C@@H](OC(=O)c2cc(O)c(O)c(OC(=O)c3cc(O)c(O)c(O)c3)c2)[C@H](OC(=O)c2cc(O)c(O)c(OC(=O)c3cc(O)c(O)c(O)c3)c2)[C@@H](OC(=O)c2cc(O)c(O)c(OC(=O)c3cc(O)c(O)c(O)c3)c2)[C@@H]1OC(=O)c1cc(O)c(O)c(OC(=O)c2cc(O)c(O)c(O)c2)c1)c1cc(O)c(O)c(OC(=O)c2cc(O)c(O)c(O)c2)c1 | inactive |  |
| CC(C)=CCCC(C)CCO (centres undefined) | inactive |  |
| CCCCCCCCO | inactive |  |
| CC(C)=CCC/C(C)=C\CO | inactive |  |
| Clc1nc(Cl)c(Cl)c(Cl)c1Cl | inactive |  |
| CC(O)CN(CCN(CC(C)O)CC(C)O)CC(C)O (centres undefined) | inactive |  |
| CCc1cc(SCc2sc(-c3ccc(C(F)(F)F)cc3)nc2CN2CCN(c3ccc(OC)cc3)CC2)ccc1OCC(=O)O |  | 3.42 µM (active) |

Read-out: Interleukin-1 alpha (IL1a), IL1A (gene 3552)
Assay: BSK_KF3CT_IL1a: BioMAP Diversity Plus: KF3CT Assay for Interleukin-1 alpha (IL1a) Biomarker Activity (AID 2283070)
Settings: primary human keratinocytes with fibroblasts; actives raise or lower the signal
Procedure, shortened: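 Readout is IL-1a level by ELISA, compared bidirectionally with DMSO as baseline. Cells: human keratinocytes co-cultured with foreskin fibroblasts, harvested 24 h post-dose.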

| Compound | outcome | AC50 |
| --- | --- | --- |
| Cc1c(-c2cccnc2)c2ccccc2n1CCCCC(=O)O | inactive |  |
| CC[C@H]1CC[C@H](NCc2cc3c(cc2OC)[C@H]2C[C@H]2C(=O)N3C)[C@H](c2ccccc2)N1 | inactive |  |
| CCOCCOCCOCCO | inactive |  |
| Cn1c(=O)cc(Oc2ccc(F)cc2F)c2cnc(NCC(C)(C)O)nc21 | inactive |  |
| CC[C@H](C)C(=O)O[C@H]1C[C@@H](C)C=C2C=C[C@H](C)[C@H](CC[C@@H]3C[C@@H](O)CC(=O)O3)[C@H]21 |  | 33.5 µM (active) |
| CCN(C(=O)c1cc(C)cc(OC[C@H](C)Nc2ccncc2)c1)C(C)C | inactive |  |
| Cc1ccc(S(=O)(=O)O)cc1C | inactive |  |
| C[C@](N)(Cc1ccc(O)c(O)c1)C(=O)O | inactive |  |
| CC(C)CCCCCCOC(=O)c1ccc(C(=O)OCCCCCCC(C)C)c(C(=O)OCCCCCCC(C)C)c1 | inactive |  |
| O=C(O)CCN(C1(C(=O)NO)CCCC1)S(=O)(=O)c1ccc(Oc2ccc(F)cc2)cc1 | inactive |  |
| CC(C)CCCCCCCOC(=O)CCCCC(=O)OCCCCCCCC(C)C | inactive |  |
| CNCc1ccc(NC(=O)c2c[nH]c3c2C(=O)CCC3)cc1 | inactive |  |
| Cc1ccc(N)cc1O | inactive |  |
| Cc1[nH]cnc1C[C@H]1CCc2c(C)c3ccccc3n2C1=O | inactive |  |
| CCCCC(CC)COC(=O)c1ccc(C(=O)OCC(CC)CCCC)cc1 (centres undefined) | inactive |  |
| CC(C)CC(C)(O)C#CC(C)(O)CC(C)C (centres undefined) | inactive |  |
| O=C(O)CC(O)C(=O)O (centres undefined) | inactive |  |
| COc1cccc(-c2ccc(/C=C\CN3CCCCCC3)cc2Cl)c1 |  | 29 µM (active) |
| CN(C)c1ccc(N=NS(=O)(=O)O)cc1 | inactive |  |
| COC(=O)CC(=O)OC | inactive |  |
| CCOC(=O)CC(CC(=O)OCC)(OC(C)=O)C(=O)OCC | inactive |  |
| CC(C)=CCCC(C)=CC=O | inactive |  |
| O=C(OC[C@H]1O[C@@H](OC(=O)c2cc(O)c(O)c(OC(=O)c3cc(O)c(O)c(O)c3)c2)[C@H](OC(=O)c2cc(O)c(O)c(OC(=O)c3cc(O)c(O)c(O)c3)c2)[C@@H](OC(=O)c2cc(O)c(O)c(OC(=O)c3cc(O)c(O)c(O)c3)c2)[C@@H]1OC(=O)c1cc(O)c(O)c(OC(=O)c2cc(O)c(O)c(O)c2)c1)c1cc(O)c(O)c(OC(=O)c2cc(O)c(O)c(O)c2)c1 |  | 6.1 µM (active) |
| CC(C)=CCCC(C)CCO (centres undefined) | inactive |  |
| CCCCCCCCO | inactive |  |
| CC(C)=CCC/C(C)=C\CO | inactive |  |
| Clc1nc(Cl)c(Cl)c(Cl)c1Cl | inactive |  |
| CC(O)CN(CCN(CC(C)O)CC(C)O)CC(C)O (centres undefined) | inactive |  |
| CCc1cc(SCc2sc(-c3ccc(C(F)(F)F)cc3)nc2CN2CCN(c3ccc(OC)cc3)CC2)ccc1OCC(=O)O |  | 7.25 µM (active) |
